Assay outcomes as filed in PubChem BioAssay.
ST2 inh = inhibitors of human ST2 (IL1RL1) binding to IL-33; AID 1259354; AlphaLISA ST2-Fc/biotin-IL-33 interaction, 1 h; 78,000 tested, 2.3% active; inhibition, % for hits at 17 µM; Q01638; in the data active means inhibition above about 30%
Target sequence (Q01638 whole entry, looked up): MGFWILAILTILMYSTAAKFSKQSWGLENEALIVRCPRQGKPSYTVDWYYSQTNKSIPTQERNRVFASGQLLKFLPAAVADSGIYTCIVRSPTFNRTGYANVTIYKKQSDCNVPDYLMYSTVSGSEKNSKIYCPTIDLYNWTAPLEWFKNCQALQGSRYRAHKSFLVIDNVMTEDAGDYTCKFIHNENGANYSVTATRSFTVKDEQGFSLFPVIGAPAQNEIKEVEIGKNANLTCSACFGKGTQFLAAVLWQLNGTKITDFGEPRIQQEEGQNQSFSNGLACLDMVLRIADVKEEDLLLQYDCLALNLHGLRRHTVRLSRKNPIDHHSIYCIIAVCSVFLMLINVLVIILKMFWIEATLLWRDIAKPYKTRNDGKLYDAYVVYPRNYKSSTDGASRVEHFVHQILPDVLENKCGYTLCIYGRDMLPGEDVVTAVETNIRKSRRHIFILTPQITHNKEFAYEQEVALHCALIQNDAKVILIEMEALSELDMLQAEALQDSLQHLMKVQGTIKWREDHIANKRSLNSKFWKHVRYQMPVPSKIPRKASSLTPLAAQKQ
Starred values were filed as active, the others as inactive; ! = not active in a repeat. This excerpt belongs to a sample that is enriched for hits.

Screening O[C@@H]1C[C@@H](c2nc(-c3ccc4c(c3)OCO4)no2)N(Cc2cc3ccccc3o2)C1 returned ST2 inh inactive.
Cc1ccc(NC(=O)CC2(C)Nc3ccccc3C(=O)N2c2ccccc2C)c(C)c1 (stereo unspecified) was read as ST2 inh inactive.
For Cc1ccc(C(=O)NCCN(C)C)cc1Cl the results were ST2 inh inactive.
`Cc1nc2c(C(=O)N(Cc3nccn3C)C3CC3)cccc2[nH]1` gave ST2 inh inactive.
Screening CCOC(CCNC(=O)c1cc(-c2ccc(Cl)s2)nc2ccccc12)OCC returned ST2 inh inactive.
`O=S(=O)(Cc1ccccc1)c1ccc(Cl)cc1` gave ST2 inh inactive.
Screening CCOc1ccc(-c2nnc3cccc(Cl)n23)cc1OC returned ST2 inh 41%*.
For C=CCSC(C)C(=O)N1CCN(C)C2(CCN(C)CC2)C1 (stereo unspecified) the results were ST2 inh inactive.
For CC(C)(C)NS(=O)(=O)c1ccccc1[N+](=O)[O-] the results were ST2 inh inactive.
For CNC(=O)c1ccc(CN2C[C@@H]3C[C@H](C2)[C@@H]2CCCC(=O)N2C3)o1 the results were ST2 inh inactive.
For Oc1ccccc1/C=C/c1nc(-c2ccccc2O)n(-c2ccccc2)n1 the results were ST2 inh 36%*.
`COc1cc(C)c(CN(C)C2CCN(C)CC2)cc1C` gave ST2 inh inactive.
Screening Cc1cccc(NC(=O)C(=O)NCc2ccncc2)c1C returned ST2 inh inactive.
For Cc1cccc(N2CC(O)Cn3c2nc2c3c(=O)[nH]c(=O)n2C)c1 (stereo unspecified) the results were ST2 inh inactive.
`CN(C(=O)c1cccs1)C(Cc1ccccc1)C1CCN(C(=O)c2ccc(-n3cccn3)cc2)CC1` (stereo unspecified) gave ST2 inh inactive.
Cc1[nH]nc2c1C(c1cccc(Cl)c1)C1=C(CC(C)(C)CC1=O)N2 (stereo unspecified) was read as ST2 inh inactive.
For COc1ccc(C2SCCN2S(=O)(=O)c2cccc(C)c2)cc1[N+](=O)[O-] (stereo unspecified) the results were ST2 inh 31%*.
Screening CCC1CCCCN1S(=O)(=O)c1cc(Br)cc2c1N(C(=O)C1CC1)CC2 (stereo unspecified) returned ST2 inh inactive.
Screening O=C(COc1ccccc1Cl)N1CCCCCC1 returned ST2 inh inactive.
Screening Cc1ccc(S(=O)(=O)NC(C(C)C)C(C)C)cc1[N+](=O)[O-] returned ST2 inh inactive.
Screening CCOc1ccc(-c2cn3ccsc3n2)cc1 returned ST2 inh inactive.
`COc1ccc(CNC(=O)CCC2CCCN(C(=O)C3CCOCC3)C2)c(OC)c1` (stereo unspecified) gave ST2 inh inactive.
Screening CCOc1ccc(C2C3=C(CC(C)(C)CC3=O)Nc3nc(SC)[nH]c(=O)c32)cc1 (stereo unspecified) returned ST2 inh inactive.
`CCOC(=O)c1ccc(NS(=O)(=O)c2ccc3c(c2)CCN3C(=O)C2CC2)cc1` gave ST2 inh inactive.
Screening O=C(c1ccccc1F)N(c1ccc(F)cc1)C1C=CS(=O)(=O)C1 (stereo unspecified) returned ST2 inh inactive.
O=C(Nc1ccc(Br)cc1)c1cccc(S(=O)(=O)Nc2ccccn2)c1 was read as ST2 inh 42%*.
Screening OC(COc1ccc(C2C=CCC2)cc1)CN1CCCCC1 (stereo unspecified) returned ST2 inh 52%*.
`COc1cc(OC)c(/C=C2/C(=O)Nc3ccccc32)c(OC)c1` gave ST2 inh inactive.
For O=C(CC1Sc2ccccc2NC1=O)Nc1ccc(SC(F)F)cc1 (stereo unspecified) the results were ST2 inh inactive.
Screening Fc1ccc(NC2CCCN(Cc3cccc4ncccc34)C2)cc1 (stereo unspecified) returned ST2 inh inactive.
`CC(=O)NC(=Nc1nc(C)c2cc(C)ccc2n1)NC(C)=O` gave ST2 inh inactive.
`O=C(CSc1cn(Cc2ccc(Cl)cc2)c2ccccc12)Nc1ccc2c(c1)OCO2` gave ST2 inh inactive.
CCOc1ccc(C2CC(c3ccc(C)cc3)Nc3nc(N)nn32)cc1 (stereo unspecified) was read as ST2 inh inactive.
For CCOC(=O)c1ccc(N2C(=O)C3C4CCC(C4)C3C2=O)cc1 (stereo unspecified) the results were ST2 inh inactive.
COc1ccc(NC(=O)N[C@H]2[C@H](O)[C@@H](N(C)CCN(C)C)[C@@H]3OC[C@H]2O3)cc1 was read as ST2 inh inactive.
Screening Cc1cc(NC(=O)c2ccco2)nc2c1c(=O)oc1ccccc12 returned ST2 inh inactive.
NS(=O)(=O)c1ccc(N=Cc2ccc(Br)cc2)cc1 was read as ST2 inh inactive.
For Cc1ccc(NCC(O)Cn2c(C)c(C)c3ccccc32)cc1 (stereo unspecified) the results were ST2 inh 36%*!.
COc1ccc(C(=O)N2CC[C@@H](CC(=O)O)[C@@H](CCN3CCCN(C(C)=O)CC3)C2)cc1 was read as ST2 inh 39%*.
Screening COc1ccc(NC(=O)N2C[C@@H]3C[C@H](C2)c2c(NC(=O)c4ccc5c(c4)OCO5)ccc(=O)n2C3)cc1 returned ST2 inh inactive.
